These results are taken from ChEMBL document CHEMBL1201862, “PubChem BioAssay data set” (2004).

About 4,000 (6.9%) of roughly 58,000 sequences were called active. Rule as the data show it: active = GI50 up to about 1.1 µM and inactive = higher. Only a sample is shown. Potency and affinity values are given separately.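 Protocol summary: plate cells (96-well), add compound at 5 concentrations, incubate 48 h, interpolate endpoints linearly. Abbreviation: GI50, concentration required for 50% inhibition of growth.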

The subject of this test is KM12. The test can be described thus: NCI tumour cell line growth inhibition, 48 h.
Substance “[Bis(aminomethyl)pentamethylenesilane]dichloropaltinum(II), CHEMBL2146202” yielded a GI50 of 5.56 µM.

“[Bis(aminomethyl)tetramethylenesilane]dichloropaltinum(II), CHEMBL2146205” had a GI50 of 78 µM.

“mu-(1,7-nanodiamine-N,N')bis-(cis-aminedichloroplatimum (II)), CHEMBL2146215” returned a GI50 of 97.1 µM.

Take “[Bis(aminomethyl)pentamethylenesilane]tetrachloropaltinum(IV), CHEMBL2146204”: the GI50 turned out to be 4.12 µM.

In turn, “[Bis(aminomethyl)ethylmethylsilane]tetrachloroplatinum(IV), CHEMBL2146192” came in with a GI50 of 3.89 µM.

Substance “[Bis(aminomethyl)diethylsilane]tetrachloroplatinum(IV), CHEMBL2146203” showed a GI50 of 8.85 µM.

“[Bis(aminomethyl)dimethylsilane]dichloroplatinum (II), CHEMBL2146201” returned a GI50 of over 100 µM.

In the case of CISPLATIN, CHEMBL11359, the GI50 turned out to be 10 µM.

Substance “[Bis(aminomethyl)dimethylsilane]tetrachloroplatinum(IV), CHEMBL2146190” came in with a GI50 of 18.1 µM.

In turn, “[Bis(aminomethyl)tetramethylenesilane]tetrachloropaltinum(IV), CHEMBL2146189” came in with a GI50 of 14.8 µM.

Consider “cis-Bis[[(trimethylsilyl)methyl]amino]tetrachloroplatinum(IV), CHEMBL2146191”, for which the GI50 came out at 9.66 µM.
